Screens (PubChem)
Sampled rows, rich in hits. Any-hit rate of the full collection: about 12%.
SARS PLpro yeast: SARS-CoV PLP inhibition in yeast. S. cerevisiae expressing SARS-CoV PLpro, growth rescue. Potency, µM (top dose mostly 32.9 µM), most hits filed as activators. 330,000 tested, 0.19% active; calls by dose curve; further: nearly all actives have a fitted effect of over 55% in size
Pf growth 96h: P. falciparum growth inhibition at 96 hours | P. falciparum luciferase reporter growth, 96 h | Potency, µM (series often up to 28.7 µM), hits mostly inhibitors | 320,000 tested, 6.9% active | AID 504834
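Cell-based qHTS: luciferase-tagged P. falciparum in erythrocytes (2% hematocrit, 0.05% parasitemia final) incubated with compounds for 96 hours, 37 C, 5% CO2; luciferase detection reagent then added and luminescence measured.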
Sm TGR block: S. mansoni TGR enzyme inhibition; Q962Y6; purified TGR, DTNB reduction, TNB absorbance 405 nm; Potency, µM (titrated, usually from 114 µM), usual class: inhibitors; 360,000 tested, 3% active; further: nearly all actives have a fitted effect of over 60% in size
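Kinetic colorimetric format: TGR-catalysed, NADPH-driven DTNB reduction monitored via TNB absorbance. Enzyme dispensed at 20 nM; compound exposure 15 min at room temperature before reaction start.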
Pf growth 48h: P. falciparum growth inhibition at 48 hours (one generation). P. falciparum luciferase growth in erythrocytes, 48 h. Potency, µM (doses to about 28.7 µM), most hits filed as inhibitors. 310,000 tested, 5.9% active
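Luciferase-expressing P. falciparum in infected erythrocytes (2% hematocrit, 0.1% parasitemia final) in RPMI 1640/0.5% Albumax were exposed to compound for 48 hours at 37 C, 5% CO2; growth read as luminescence.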
Each line names hits and unclear results; the compound was inactive in the other large screens; ! = a repeat was not active. Unless noted, the call rests on the fitted dose curve; in most records, active means well fitted curve in the direction sought with a large enough effect; inconclusive means small, poorly fitted or top-dose-only effect, or another doubt; inactive means no such curve, though single readings can be large; an effect the other way counts as inactive or inconclusive.

CCN(CC(=O)Nc1cccc(OC)c1)C(=O)c1cccc(S(=O)(=O)N2CCc3ccccc32)c1	Pf growth 96h inconclusive, Pf growth 48h 11.7µM
CNc1sc(C(=O)c2ccccc2F)c(N)c1-c1nc2ccccc2s1	Pf growth 96h inconclusive, Sm TGR block 25.1µM (no result: Pf growth 48h)
Cc1ccn2c(Nc3ccc4c(c3)OCO4)c(-c3ccccn3)nc2c1	SARS PLpro yeast inconclusive, Pf growth 96h inconclusive, Pf growth 48h 12µM
CC(=O)OCC(=O)C1(O)CCC2C3CCC4=CC(=O)C=CC4(C)C3C(O)CC21C (centres undefined)	none
CCCCCCCn1c2c(c(=N)c3c1CCC3)CCCC2	Pf growth 48h 0.29µM (no result: Sm TGR block)
CCN(CC(=O)NCc1cccs1)C(=O)Cc1ccc(Cl)c(Cl)c1	none (no result: Pf growth 96h, Sm TGR block, Pf growth 48h)
COc1ccc(CCNC(=O)c2ccc(-c3ccc([N+](=O)[O-])cc3)o2)cc1OC	Pf growth 96h inconclusive, Sm TGR block 40µM
COc1ccc2c(C(=O)NCc3ccc4c(c3)OCO4)c(-c3ccc(S(C)(=O)=O)cc3)sc2c1	none (no result: Pf growth 96h, Sm TGR block, Pf growth 48h)
Cc1ccc(C2/C(=C(\O)c3ccc4c(c3)OCCO4)C(=O)C(=O)N2Cc2cccnc2)cc1 (centres undefined)	none
Brc1ccc(-c2ccc(/C=N/Nc3nc(N4CCOCC4)nc(N4CCOCC4)n3)o2)cc1	Pf growth 48h 12µM
CCC(=O)c1ccc(O)cc1	Pf growth 96h 15µM!
CC1(C)CC(=O)c2cc(C(=O)NCc3ccco3)c(=O)n(-c3ccc(Cl)cc3)c2C1	Sm TGR block 32µM, Pf growth 48h inconclusive
Cc1c(C(=O)NCc2ccccc2Cl)sc2ncnc(N(C)C3CCCCC3)c12	none (no result: SARS PLpro yeast, Pf growth 96h, Pf growth 48h)
COc1ccc(CNC(=O)c2ccc(Cn3c(=O)c4cccn4c4cccnc43)cc2)c(OC)c1	none (no result: SARS PLpro yeast, Pf growth 96h, Pf growth 48h)
CCOC(=O)Cn1c(S(=O)(=O)Cc2ccc(F)cc2)nc(-c2ccccc2)c1-c1ccccc1	Pf growth 96h 9.3µM, Pf growth 48h 13µM
N#CC1=C2SCN(c3ccc(F)cc3)CN2C(=O)CC1c1cccc(F)c1 (centres undefined)	Pf growth 96h inconclusive, Sm TGR block inconclusive (no result: Pf growth 48h)
CCOC(=O)c1ccc(N2C(=O)C3C(C2=O)C(C(=O)c2ccc(Cl)cc2)N2CCCC32)cc1 (centres undefined)	Sm TGR block 15.8µM, Pf growth 48h 13.1µM
O=C(CCS(=O)(=O)Cc1ccccc1)N1CCN(c2ccccc2)CC1	none (no result: Pf growth 48h)
Clc1cccc(Cl)c1/C=N\Nc1nccs1	Pf growth 96h 9.3µM, Pf growth 48h inconclusive
Cc1nnc(SCC(=O)Nc2nccs2)o1	Pf growth 96h 13µM, Pf growth 48h inconclusive
CC(C)C(=O)Nc1cccc(-c2cn3ccccc3n2)c1	none
CCOC(=O)c1c(CN(C)C)n(C)c2c(O)c(N=NC(N)=O)c3ccc(Br)cc3c12	Pf growth 48h 0.41µM
O=S(=O)(Nc1cccc(Br)c1)c1cccc2nsnc12	Pf growth 96h inconclusive
CCCCCC1CCC(c2ccc(C(N)=O)cc2)CC1 (centres undefined)	Pf growth 96h 2.9µM
O=C(Cc1ccc(Cl)c(Cl)c1)N1CCOCC1	Pf growth 96h inconclusive, Pf growth 48h inconclusive
CCc1nc2cccnc2n1-c1ccc(CC(=O)Nc2ccccc2Cl)cc1	none (no result: SARS PLpro yeast, Pf growth 96h, Pf growth 48h)
CCSc1ncc(Cl)c(C(=O)Nc2sc3c(c2C(=O)NCCCOC)CCCC3)n1	none (no result: SARS PLpro yeast, Pf growth 96h, Pf growth 48h)
COc1ccc(-n2ncc(C(=O)N3CCc4ccccc4C3)c2C2CCN(C(=O)OC(C)(C)C)CC2)cc1	none (no result: SARS PLpro yeast, Pf growth 96h, Pf growth 48h)
COc1ccc(NC(=O)C2CCCN(S(=O)(=O)c3ccc4c(c3)CC(C)N4C(C)=O)C2)cc1 (centres undefined)	Pf growth 48h 13.1µM
CCCn1c(SCC(=O)N2c3ccccc3Sc3ccccc32)nc2ccccc21	Pf growth 96h 3.7µM, Pf growth 48h 13µM
O=C(O)c1ccc(S(=O)(=O)N2CCc3ccccc3C2)cc1	Pf growth 96h 9.3µM
CC(C)N(Cc1ccccc1)C(=O)COC(=O)c1ccc(S(=O)(=O)N2CCOCC2)cc1	none (no result: Pf growth 96h, Sm TGR block, Pf growth 48h)
COc1ccc([C@H]2CC(=O)C=C(c3ccc(Oc4ccccc4)cc3)C2)cc1OC	Pf growth 96h inconclusive, Pf growth 48h inconclusive
O=C(CC(=O)N/N=C/c1ccccc1)NCc1ccccc1	Pf growth 96h 10.4µM (no result: Sm TGR block)
COC(=O)C1=C(c2ccc(Cl)c(C(F)(F)F)c2)C[C@@H]2CC[C@H]1N2C(=O)NCc1cc(C)oc1C(F)(F)F	Pf growth 96h inconclusive, Pf growth 48h 7.38µM
O=C(NC1CCCC1)C(c1ccc(N2CCOCC2)cc1)N(Cc1ccccc1)C(=O)c1ccco1 (centres undefined)	Pf growth 48h 15µM (no result: Pf growth 96h)
COc1ccc(N2C(=O)C3CC(C)=C(C)CC3C2=O)c(OC)c1 (centres undefined)	none (no result: Pf growth 48h)
CCC(=O)N1CCc2cc(Br)cc(S(=O)(=O)N3CCC(C(=O)Nc4cccc(C)c4)CC3)c21	none (no result: SARS PLpro yeast, Pf growth 96h, Pf growth 48h)
CCN(CC)S(=O)(=O)c1ccc(N2CCOCC2)c(NCC(=O)Nc2ccc(F)cc2)c1	Pf growth 48h inconclusive
Clc1ccccc1Nc1nc(-c2ccncc2)nc2ccccc12	Pf growth 96h inconclusive, Pf growth 48h 13.1µM
COCCc1nn2c(=O)cc(COC(=O)c3ccc(C(C)(C)C)cc3)nc2s1	none (no result: SARS PLpro yeast, Pf growth 96h, Pf growth 48h)
O=C(Cn1c(=O)n(Cc2ccc(F)cc2)c(=O)c2ccccc21)NCC1CCCO1 (centres undefined)	Sm TGR block inconclusive
CCOC(=O)c1cc(-c2ccccc2)n(CC(=O)N(C)c2ccc(OC)cc2)c1C	none (no result: SARS PLpro yeast, Pf growth 96h, Pf growth 48h)
O=C(O)c1cc(NS(=O)(=O)c2cccc3nsnc23)cc(C(=O)O)c1	Pf growth 96h 7.4µM
COc1cccc(C2CC(c3ccc(Br)cc3)=NN2C(=O)c2ccncc2)c1OC (centres undefined)	Pf growth 96h inconclusive, Pf growth 48h 11.7µM
Cn1c(SCC(=O)NCc2ccco2)nc2ccccc2c1=O	none
COc1ccc(N2CCN(C(=O)C(C)n3nc(C)c4sc5ccccc5c4c3=O)CC2)cc1 (centres undefined)	none (no result: SARS PLpro yeast, Pf growth 96h, Pf growth 48h)
O=C(Oc1cccc2cccnc12)c1ccc(Br)o1	none
Cc1ccc(NS(=O)(=O)c2cccc(C(=O)NCC(c3ccco3)N3CCCCC3)c2)cc1 (centres undefined)	Pf growth 96h 12µM, Pf growth 48h inconclusive
O=C(Nc1ccccc1N1CCOCC1)c1cccc(S(=O)(=O)N2CCOCC2)c1	Pf growth 96h 4.7µM, Pf growth 48h inconclusive
CCOC(=O)C1CCN(/C=C2/C(=O)NC(=O)N(c3cccc(C)c3C)C2=O)CC1	Sm TGR block 8.9µM
Cn1c(=O)c2c(nc(NCc3ccco3)n2C)n(C)c1=O	none (no result: Pf growth 96h)
CN1C(=O)CC(c2ccco2)Sc2ccccc21 (centres undefined)	Sm TGR block 40µM
Cc1nc2ccccn2c(=O)c1NC(=O)c1ccccc1Cl	none (no result: SARS PLpro yeast, Pf growth 96h, Pf growth 48h)
CCOc1cc(NC(=S)Nc2cccc(OC)c2)c(OCC)cc1NC(=O)c1ccc(C)cc1	Pf growth 48h inconclusive
CC(NC(=O)C(C)(C)C)C(c1cccs1)N1CCOCC1 (centres undefined)	none
CN(Cc1ccccc1)C(=O)c1ccc(NC(=O)Cc2cccc(NC(=O)C3CCN(C(=O)C4CCCCC4)CC3)c2)cc1	Pf growth 96h inconclusive, Pf growth 48h inconclusive
COc1cc(-c2noc(-c3ccc(NC4CCCC4)c([N+](=O)[O-])c3)n2)cc(OC)c1OC	none (no result: SARS PLpro yeast, Pf growth 96h, Pf growth 48h)
